Screens (PubChem)
Hits are enriched below; roughly 13% of the tested compounds scored in any of these assays.
USP30 block = inhibitors of human USP30 deubiquitinase | inhibition, % at 25 µM | 47,000 compounds, 5.3% hits | purified USP30, Ub-rhodamine cleavage fluorescence
UCHL1 inh = human UCHL1 deubiquitinase inhibition; purified UCHL1, Ub-rhodamine cleavage fluorescence; inhibition, % at 20 µM; 47,000 compounds, 0.2% hits; AID 1645859
Target sequence (P09936 whole entry, looked up): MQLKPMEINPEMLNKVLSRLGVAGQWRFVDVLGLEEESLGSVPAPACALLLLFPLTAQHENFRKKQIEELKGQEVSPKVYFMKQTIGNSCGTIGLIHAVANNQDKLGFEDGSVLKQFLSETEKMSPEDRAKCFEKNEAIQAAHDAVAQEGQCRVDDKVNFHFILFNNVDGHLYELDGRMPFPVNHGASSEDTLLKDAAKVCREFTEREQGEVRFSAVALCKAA
USP17 block = blocks human USP17 ubiquitin-rhodamine cleavage; A8MUK1; purified USP17, Ub-rhodamine cleavage fluorescence, 3 h; inhibition, % at 50 µM; 47,000 compounds, 6.5% hits
USP10 block = blocks human USP10 ubiquitin-rhodamine cleavage; purified USP10, Ub-rhodamine fluorescence, 60 min; inhibition, % at 20 µM; 47,000 compounds, 1.1% hits; AID 1645856
USP7 inh = blocks human USP7 ubiquitin-rhodamine cleavage; 47,000 compounds, 0.3% hits; Q93009; purified USP7, Ub-rhodamine cleavage fluorescence; inhibition, % at 20 µM; AID 1645854
USP8 block = human USP8 deubiquitinase inhibition; purified USP8, Ub-rhodamine cleavage fluorescence, 30 min; 47,000 compounds, 4.2% hits; inhibition, % at 20 µM; P40818
Starred values were filed as active, the others as inactive; i = inactive; / = not tested or not shown. No stated cut-off is given here; in the data, active means inhibition above about 30%; inactive means the rest.

SMILES	USP30 block	UCHL1 inh	USP17 block	USP10 block	USP7 inh	USP8 block
COc1ccc(C(c2c[nH]c3ccccc23)c2c[nH]c3ccccc23)cc1O	-53	1	16	-7	-2	38*
COc1ccc(-c2nn(-c3ccccc3)c3[nH]c(=O)c(CNCc4cccs4)cc23)cc1	-44	7	0	9	17	82*
O=C(Nc1cnn(-c2ncc(N3CCCCC3)cn2)c1)c1cccnc1	-39	-1	24	-4	0	-32
COc1cc(-n2c(=O)c3ccccc3n(Cc3cccc(F)c3)c2=O)cc(OC)c1OC	35*	11	26	14	9	8
Cc1noc(-c2csc(C(=O)NCc3ccc(Cl)cc3)n2)n1	-117	-2	-51	-1	0	-8
O=S1(=O)c2ccccc2OCC2(CCN(c3ncccn3)CC2)CN1CC1CC1	3	3	-9	4	1	5
CCCn1c(=O)c2sccc2n2c(CCC(=O)NCCc3c[nH]c4ccccc34)nnc12	29	0	/	0	0	-10
CCc1cc(=O)n(CC(=O)Nc2cc(C)ccc2OC)c(N2CCOCC2)n1	59*	3	36*	2	3	14
COc1cccc([C@@H]2c3c(C)nn(C)c3NC(=O)[C@H]2NC(=O)c2ccc(Cl)cc2)c1	4	5	11	-4	-1	21
COC(=O)C12Oc3cc4c(c(O)c3C(O)=C1C(=O)CCC2O)C1C=CC2(C4)C(=O)c3cc(C)cc(O)c3C(O)=C2C1=O (configuration not stated)	-63	-4	48*	-10	-29	-59
CN1CC2CN(Cc3ccc(F)cc3)CCN2Cc2ccccc21 (configuration not stated)	i	-153	-125	-5	-175	-172
COc1ccc2nc(NC(=O)CCCOc3ccc(C(C)=O)cc3)sc2c1	-37	0	-5	-5	0	-55
FC(F)(F)c1ccc(-c2nc(-c3ccc4c(c3)OCCCO4)cs2)cc1	33*	1	19	0	6	16
COc1cccc(CC(=O)Nc2cnc(-c3ccc(Cl)cc3)nc2)c1	2	3	37*	6	7	79*
O=C(CC1C(=O)Nc2nc3ccccc3n21)Nc1cccc2ccccc12 (configuration not stated)	46*	3	17	54*	14	55*
C1CC(c2nnc3n2CCNCC3)N(CC2CC2)C1 (configuration not stated)	7	2	14	-1	4	2
CCn1c(=O)c(=O)[nH]c2cc(C(=O)Nc3cccc(-c4csc(C)n4)c3)ccc21	-14	0	58*	2	-1	18
Oc1cc(OCc2cccc(C(F)(F)F)c2)ccc1-c1ccn[nH]1	13	10	42*	22	-29	75*
COc1ccccc1NS(=O)(=O)c1ccc2oc(Nc3ccc4c(c3)CCC4)nc2c1	-52	6	5	27	10	51*
O=C(N1CC(O)C1)C1(Cc2cccc(-c3ccc(F)c(F)c3)c2)CCOCC1	12	2	2	0	-11	7
Cn1cc2cccc(NC(=O)c3ccc(F)cc3)c2n1	-3	5	87*	2	-2	91*
O=C(Nc1cc(F)c2nc(N3CCCC3)ccc2c1)c1ccco1	-138	7	56*	-5	-16	70*
Cc1nc(SCC(=O)NC2CCCCC2)c2oc3ccccc3c2n1	/	-5	-11	3	-2	2
O=C(CC1C(=O)Nc2nc(-c3ccccc3)nn21)Nc1ccccc1 (configuration not stated)	-8	-1	2	2	0	1
O=C(c1ccc(Br)o1)N(Cc1ccccc1Cl)c1ccccn1	21	1	18	5	0	-12
CCC(C)[C@H](NC(=O)C1(c2ccccc2)CCN(C(=O)[C@H]2CSCN2)CC1)C(=O)O (some centres not stated)	21	3	/	2	10	-5
N#Cc1ccc(-c2nc3c(C#N)c(-c4ccc5c(c4)OCO5)ccn3n2)cc1	20	1	20	1	8	17
